Test results: PubChem BioAssay (EPA / NIEHS)
Records with an inconclusive call do not appear. Active and inactive are the calls of the source. Rule for the calls, unless noted: active = hit-call score of the fitted dose curve at least 0.9, where 1 is the maximum; inactive = score below 0.9.

Legend:
[1] = target: CCAAT/enhancer-binding protein beta (Homo sapiens) (UniProt P17676); test: ATG_C_EBP_CIS: Attagene CIS-FACTORIAL HepG2 Assay for human CCAAT/Enhancer Binding Protein (C/EBP) beta (AID 2282927); settings: HepG2 Attagene cis-factorial transcription factor reporter; actives raise or lower the signal
Chain of CCAAT/enhancer-binding protein beta (Homo sapiens) (P17676 whole entry, looked up): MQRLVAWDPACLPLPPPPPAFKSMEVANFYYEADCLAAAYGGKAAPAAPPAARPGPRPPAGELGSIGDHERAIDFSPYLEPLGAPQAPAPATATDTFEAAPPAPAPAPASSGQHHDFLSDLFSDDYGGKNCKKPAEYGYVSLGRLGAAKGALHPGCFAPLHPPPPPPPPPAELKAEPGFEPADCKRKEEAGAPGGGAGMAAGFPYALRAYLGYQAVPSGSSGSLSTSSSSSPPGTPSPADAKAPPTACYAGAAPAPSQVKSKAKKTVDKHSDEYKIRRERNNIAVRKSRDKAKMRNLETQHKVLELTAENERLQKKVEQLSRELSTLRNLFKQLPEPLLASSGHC
How it was run: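 RT-PCR/capillary electrophoresis fluorescence of reporter mRNA, 24 h post-dose, in HepG2 cells carrying transfected cis-promoter reporter units. Bidirectional curve fitting against DMSO baseline captures gain or loss of signal.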

[2] = ATG_CMV_CIS: Attagene CIS-FACTORIAL HepG2 Assay for human CMV (Internal Marker) (AID 2282928); settings: HepG2 CMV promoter reporter, transcription factor profiling; actives raise or lower the signal;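 note: endpoint acts as a background internal control marker rather than a target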
How it was run: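 Cell system: HepG2, transiently transfected multiple reporter units under cis promoters. Exposure: 24 h. Detection: RT-PCR, FAM labeling, HpaI digestion, capillary electrophoresis. Analysis: bidirectional, DMSO baseline.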

[3] = target: Hypoxia-inducible factor 1-alpha (Homo sapiens) (UniProt Q16665); test: ATG_HIF1a_CIS: Attagene CIS-FACTORIAL HepG2 Assay for human Hypoxia Inducible Factor 1 (HIF1A) (AID 2282951); settings: HepG2 Attagene cis-factorial HIF1a reporter transcription; actives raise or lower the signal
Chain of Hypoxia-inducible factor 1-alpha (Homo sapiens) (Q16665 whole entry, looked up): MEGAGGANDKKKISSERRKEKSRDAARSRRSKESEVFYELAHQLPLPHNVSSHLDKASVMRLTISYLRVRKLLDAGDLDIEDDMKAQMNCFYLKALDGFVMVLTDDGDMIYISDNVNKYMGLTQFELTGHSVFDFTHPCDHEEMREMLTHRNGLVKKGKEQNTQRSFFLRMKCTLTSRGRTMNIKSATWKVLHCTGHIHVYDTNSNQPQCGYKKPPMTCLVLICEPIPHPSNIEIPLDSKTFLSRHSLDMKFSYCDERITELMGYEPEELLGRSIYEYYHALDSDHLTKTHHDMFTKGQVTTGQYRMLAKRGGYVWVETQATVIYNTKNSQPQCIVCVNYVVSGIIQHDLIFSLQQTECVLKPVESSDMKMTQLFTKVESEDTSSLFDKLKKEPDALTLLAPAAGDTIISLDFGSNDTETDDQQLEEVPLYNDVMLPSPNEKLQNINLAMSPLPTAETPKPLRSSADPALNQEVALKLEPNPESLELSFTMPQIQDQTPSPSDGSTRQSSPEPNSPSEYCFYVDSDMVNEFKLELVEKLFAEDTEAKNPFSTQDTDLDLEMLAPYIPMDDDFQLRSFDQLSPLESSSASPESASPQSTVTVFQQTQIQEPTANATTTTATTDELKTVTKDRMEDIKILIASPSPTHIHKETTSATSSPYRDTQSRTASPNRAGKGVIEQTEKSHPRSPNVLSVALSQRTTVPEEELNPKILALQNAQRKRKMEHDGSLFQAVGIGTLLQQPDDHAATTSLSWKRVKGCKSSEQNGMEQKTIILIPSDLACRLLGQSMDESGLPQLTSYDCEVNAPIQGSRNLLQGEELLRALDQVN
How it was run: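 Activity is fitted in both directions relative to DMSO. Reporter transcripts are read by RT-PCR, fluorescent primer extension and capillary electrophoresis after 24 h chemical treatment. The cells are HepG2 carrying transiently transfected cis-element-driven reporter units responding to endogenous factors.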

[4] = target: Hepatocyte nuclear factor 6 (Homo sapiens) (UniProt Q9UBC0); test: ATG_HNF6_CIS: Attagene CIS-FACTORIAL HepG2 Assay for human Hepatocyte Nuclear Factor 6 (HNF6) (AID 2282952); settings: HepG2 Attagene cis-factorial HNF6 reporter transcription; actives raise or lower the signal
Chain of Hepatocyte nuclear factor 6 (Homo sapiens) (Q9UBC0 whole entry, looked up, the tested form may be a part): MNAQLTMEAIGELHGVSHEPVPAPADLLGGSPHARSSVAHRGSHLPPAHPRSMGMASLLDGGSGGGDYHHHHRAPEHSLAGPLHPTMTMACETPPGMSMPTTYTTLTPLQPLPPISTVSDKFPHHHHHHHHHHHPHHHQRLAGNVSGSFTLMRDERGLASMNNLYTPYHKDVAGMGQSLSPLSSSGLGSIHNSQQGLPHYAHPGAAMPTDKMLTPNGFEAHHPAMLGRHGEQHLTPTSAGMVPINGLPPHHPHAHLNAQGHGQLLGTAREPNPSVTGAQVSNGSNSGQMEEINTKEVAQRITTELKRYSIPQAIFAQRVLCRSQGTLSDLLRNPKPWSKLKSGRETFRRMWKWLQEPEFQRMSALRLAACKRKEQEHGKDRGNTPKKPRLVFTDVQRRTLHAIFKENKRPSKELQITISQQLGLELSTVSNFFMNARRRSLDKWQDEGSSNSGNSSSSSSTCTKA
How it was run: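 HepG2 cells transiently transfected with cis-element-driven multiplexed reporter units measuring endogenous transcription factor activity. After 24 h exposure, reporter mRNA quantified by RT-PCR, FAM-labelled fragments and capillary electrophoresis; bidirectional fitting versus DMSO.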

[5] = target: Heat shock factor protein 1 (Homo sapiens) (UniProt Q00613); test: ATG_HSE_CIS: Attagene CIS-FACTORIAL HepG2 Assay for human Heat Shock Transcription Factor 1 (HSE) (AID 2282953); settings: HepG2 HSE cis-reporter, Attagene RNA transcription; actives raise or lower the signal
Chain of Heat shock factor protein 1 (Homo sapiens) (Q00613 whole entry, looked up, the tested form may be a part): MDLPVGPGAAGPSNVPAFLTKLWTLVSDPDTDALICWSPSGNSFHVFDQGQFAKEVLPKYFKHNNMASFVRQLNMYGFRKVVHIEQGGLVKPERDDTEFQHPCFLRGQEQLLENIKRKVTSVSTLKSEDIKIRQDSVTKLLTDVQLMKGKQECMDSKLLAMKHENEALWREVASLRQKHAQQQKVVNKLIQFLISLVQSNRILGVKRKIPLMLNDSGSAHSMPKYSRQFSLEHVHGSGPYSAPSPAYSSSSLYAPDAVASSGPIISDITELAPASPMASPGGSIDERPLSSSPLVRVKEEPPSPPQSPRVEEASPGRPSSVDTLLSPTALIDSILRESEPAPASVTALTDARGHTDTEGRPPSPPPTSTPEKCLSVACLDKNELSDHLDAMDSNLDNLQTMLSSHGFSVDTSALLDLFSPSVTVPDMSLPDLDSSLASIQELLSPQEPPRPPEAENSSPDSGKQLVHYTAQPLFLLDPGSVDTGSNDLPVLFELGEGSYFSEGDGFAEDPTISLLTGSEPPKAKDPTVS
How it was run: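 Read-out: fluorescence of reporter-specific RT-PCR fragments separated by capillary electrophoresis. HepG2 carrying transfected cis-element reporter units; 24 h dosing; activity fitted in both directions relative to DMSO baseline.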

[6] = ATG_RORE_CIS: Attagene CIS-FACTORIAL HepG2 Assay for human RAR-related Orphan Receptor Element (RORE) (AID 2282959); settings: HepG2 Attagene cis-factorial RORE reporter, mRNA; actives raise or lower the signal
How it was run: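 RORE reporter transcripts reflecting endogenous factor activity were read after 24 h compound exposure of transfected HepG2 cells, using reverse transcription, PCR, fluorescent labelling and capillary electrophoresis sizing. Gain or loss fitted against DMSO.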

[7] = ATG_TA_CIS: Attagene CIS-FACTORIAL HepG2 Assay for human TA Basal Promoter (AID 2282964); settings: HepG2 Attagene CIS-factorial TA basal promoter reporter; actives raise or lower the signal
How it was run: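 Transfected HepG2, 24 h compound exposure; RNA → RT-PCR → FAM primer extension → HpaI cut → CE fluorescence. Gain/loss-of-signal fitted against DMSO negative control. Background-control readout.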

[8] = ATG_TCF_b_cat_CIS: Attagene CIS-FACTORIAL HepG2 Assay for human T-Cell-Factor with beta-catenin (TCF/b-cat) (AID 2282965); settings: HepG2 TCF/beta-catenin cis-reporter transcription, actives raise or lower the signal
How it was run: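 HepG2 cells transiently transfected with multiple cis-promoter-regulated reporter transcription units, so endogenous transcription factor activity is measured. Reporter mRNA read 24 hours after dosing by RT-PCR, fluorescent labelling and capillary electrophoresis; bidirectional fitting against DMSO.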

[9] = ATG_TAL_CIS: Attagene CIS-FACTORIAL HepG2 Assay for human TAL Basal Promoter (AID 2282966); settings: HepG2 Attagene cis-factorial TAL promoter reporter; actives raise or lower the signal;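 note: background control endpoint measuring basal TAL promoter reporter mRNA not a specific factor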
How it was run: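 HepG2 cells transiently transfected with multiplexed cis-promoter reporter units, dosed 24 h. Reporter mRNA quantified by RT-PCR, 6-FAM labelling, HpaI digestion and capillary electrophoresis; TAL basal promoter serves as background control, fitted bidirectionally versus DMSO.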

[10] = ATG_TGFb_CIS: Attagene CIS-FACTORIAL HepG2 Assay for human Transforming Growth Factor (TGF) (AID 2282967); settings: HepG2 Attagene CIS TGFb reporter, mRNA transcription; actives raise or lower the signal
How it was run: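 Readout: fluorescently labeled reporter cDNA fragments resolved by capillary electrophoresis after RT-PCR. Transfected HepG2 cells dosed for 24 h; endogenous TF activity at TGFB1-linked cis element; gain or loss fitted relative to DMSO.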

[11] = ATG_VDRE_CIS: Attagene CIS-FACTORIAL HepG2 Assay for human Vitamin D Receptor Element (VDRE) (AID 2282968); settings: HepG2 VDRE cis-reporter transcription, actives raise or lower the signal
How it was run: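 HepG2 cells transiently transfected with cis-element reporter units, dosed 24 h; reporter mRNA measured by RT-PCR, 6-FAM labeling, HpaI digestion and capillary electrophoresis. Activity fitted bidirectionally against DMSO baseline.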

[12] = ATG_M_32_TRANS: Attagene TRANS-FACTORIAL HepG2 Assay for M32 Transcription Factor (Internal Marker) (AID 2282984; active = hit-call score of the fitted dose curve at least 0.9, where 1 is the maximum;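 note: transcript level of a background control reporter unit measured by RT-PCR and capillary electrophoresis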); settings: HepG2 Attagene TRANS M32 internal marker reporter
How it was run: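 HepG2 cells transiently transfected with multiple GAL4-UAS reporter transcription units, dosed for 24 hours; reporter mRNA quantified by RT-PCR, 6-FAM primer extension, HpaI digestion and capillary electrophoresis. Gain-of-signal fitted versus DMSO baseline; internal background-control marker.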

[13] = target: Transcriptional activator Myb (Homo sapiens) (UniProt P10242); test: ATG_Myb_CIS: Attagene CIS-FACTORIAL HepG2 Assay for human Myeloblastosis (Myb) Proto-Oncogene Transcription Factor (AID 2282986); settings: HepG2 Attagene CIS-FACTORIAL Myb reporter transcription; actives raise or lower the signal
Chain of Transcriptional activator Myb (Homo sapiens) (P10242 whole entry, looked up): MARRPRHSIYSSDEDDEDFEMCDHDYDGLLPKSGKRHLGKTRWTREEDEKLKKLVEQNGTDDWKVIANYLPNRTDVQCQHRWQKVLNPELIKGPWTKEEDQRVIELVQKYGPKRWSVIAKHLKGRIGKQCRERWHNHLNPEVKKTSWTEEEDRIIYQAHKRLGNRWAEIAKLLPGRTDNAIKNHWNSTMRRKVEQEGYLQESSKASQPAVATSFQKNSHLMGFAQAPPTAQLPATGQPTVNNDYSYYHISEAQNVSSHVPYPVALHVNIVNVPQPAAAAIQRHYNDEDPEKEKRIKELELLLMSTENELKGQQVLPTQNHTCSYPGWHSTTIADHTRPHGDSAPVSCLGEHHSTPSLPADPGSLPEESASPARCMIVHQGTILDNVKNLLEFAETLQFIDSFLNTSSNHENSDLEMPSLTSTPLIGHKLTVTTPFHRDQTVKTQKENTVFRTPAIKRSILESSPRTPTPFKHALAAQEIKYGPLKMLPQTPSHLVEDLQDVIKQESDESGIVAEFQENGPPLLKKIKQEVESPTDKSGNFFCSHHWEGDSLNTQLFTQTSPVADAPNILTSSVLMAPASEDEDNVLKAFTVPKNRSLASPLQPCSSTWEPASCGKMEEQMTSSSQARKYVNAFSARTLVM
How it was run: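 Reporter mRNA is quantified by RT-PCR and capillary electrophoresis 24 h after dosing HepG2 cells transfected with cis-regulated reporter units, which track endogenous transcription factor activity. Gain and loss of signal are fitted versus DMSO baseline.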

[14] = target: Myc proto-oncogene protein (Homo sapiens) (UniProt P01106); test: ATG_Myc_CIS: Attagene CIS-FACTORIAL HepG2 Assay for human Myelocytomatosis (Myc) Proto-Oncogene Transcription Factor (AID 2282990); settings: HepG2, Attagene cis-reporter transcription factor activity; actives raise or lower the signal
Chain of Myc proto-oncogene protein (Homo sapiens) (P01106 whole entry, looked up): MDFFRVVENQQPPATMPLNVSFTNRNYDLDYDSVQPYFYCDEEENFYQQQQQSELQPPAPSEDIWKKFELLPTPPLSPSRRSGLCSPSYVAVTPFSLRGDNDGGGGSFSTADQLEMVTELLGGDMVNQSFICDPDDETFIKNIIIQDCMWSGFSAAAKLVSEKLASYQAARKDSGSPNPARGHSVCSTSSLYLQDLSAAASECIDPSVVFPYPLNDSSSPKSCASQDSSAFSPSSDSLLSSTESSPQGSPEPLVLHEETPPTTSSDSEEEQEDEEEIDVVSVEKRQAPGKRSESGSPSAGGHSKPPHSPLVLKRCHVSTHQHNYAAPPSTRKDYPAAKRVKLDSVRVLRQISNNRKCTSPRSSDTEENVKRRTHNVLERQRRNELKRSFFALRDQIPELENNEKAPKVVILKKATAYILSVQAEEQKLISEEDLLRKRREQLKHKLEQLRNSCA
How it was run: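 HepG2 cells transiently transfected with multiple cis-promoter-driven reporter transcription units, so endogenous TF activity is read. After 24 h compound exposure, reporter mRNA was quantified by RT-PCR, 6-FAM labelling, HpaI digestion and capillary electrophoresis; bidirectional fit versus DMSO.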

[15] = ATG_NF_kB_CIS: Attagene CIS-FACTORIAL HepG2 Assay for human Nuclear Factor Kappa B (NF-kB) (AID 2282991); settings: HepG2 Attagene cis-factorial NF-kB reporter mRNA; actives raise or lower the signal
How it was run: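 Readout is reporter transcript level, gain or loss versus DMSO, measured 24 h post-dose via RT-PCR, fluorescent labelling and capillary electrophoresis. Human HepG2 liver cells carried transiently transfected CIS reporter constructs reflecting endogenous factors.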

[16] = ATG_NRF2_ARE_CIS: Attagene CIS-FACTORIAL HepG2 Assay for human Nuclear Factor Erythroid 2 Related Factor 2 (NFR2) response to Antioxidant Response Elements (ARE) (AID 2282992); settings: HepG2 Attagene ARE/NRF2 reporter, transcription factor activity; actives raise or lower the signal;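 for AC50: reporter mRNA level measured by RT-PCR and capillary electrophoresis fluorescence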
How it was run: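 Cis-factorial assay: transfected HepG2 reporter library, 24 h dosing, mRNA readout via RT-PCR/CE; DMSO-referenced bidirectional analysis.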

[17] = ATG_Oct_MLP_CIS: Attagene CIS-FACTORIAL HepG2 Assay for human Octamer-Binding Transcription Factor (Oct) (AID 2282993); settings: HepG2 Attagene cis-factorial Oct reporter, mRNA; actives raise or lower the signal
How it was run: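 Read-out: reporter mRNA via RT-PCR plus capillary electrophoresis of 6-FAM-labelled fragments. Transiently transfected HepG2, 24 h exposure, endogenous TF activity on cis elements. Gain or loss of signal fitted relative to DMSO.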

[18] = target: Cellular tumor antigen p53 (Homo sapiens) (UniProt P04637); test: ATG_p53_CIS: Attagene CIS-FACTORIAL HepG2 Assay for human p53 Transcription Factor (AID 2282994); settings: HepG2 p53 cis-element reporter, Attagene mRNA; actives raise or lower the signal
Chain of Cellular tumor antigen p53 (Homo sapiens) (P04637 whole entry, looked up): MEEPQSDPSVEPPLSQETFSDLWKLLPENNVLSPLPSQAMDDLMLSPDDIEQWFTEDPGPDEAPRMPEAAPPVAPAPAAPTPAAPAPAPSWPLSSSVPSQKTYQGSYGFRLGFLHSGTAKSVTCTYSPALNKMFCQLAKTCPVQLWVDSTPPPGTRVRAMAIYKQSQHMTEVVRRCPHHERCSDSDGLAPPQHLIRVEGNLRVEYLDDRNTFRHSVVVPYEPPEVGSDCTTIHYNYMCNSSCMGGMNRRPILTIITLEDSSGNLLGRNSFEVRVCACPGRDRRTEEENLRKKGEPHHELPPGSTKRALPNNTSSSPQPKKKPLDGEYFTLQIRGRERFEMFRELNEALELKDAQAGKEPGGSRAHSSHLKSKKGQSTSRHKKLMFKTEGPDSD
How it was run: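 Using HepG2 hepatoma cells carrying cis-acting multiplexed reporters, mRNA induction is detected after a 24 h exposure. Gain- and loss-of-signal responses are fitted relative to DMSO-treated cells.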

[19] = ATG_XTT_Cytotoxicity: Cytotoxicity Assessment in the Attagene TRANS-FACTORIAL HepG2 Assay (AID 2283584; active = hit-call score of the fitted dose curve at least 0.9, where 1 is the maximum)
How it was run: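 HepG2 cells transiently transfected with GAL4-UAS multiple reporter units, dosed 24 h; cytotoxicity read by XTT as loss of signal versus DMSO baseline.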

[20] = target: Aryl hydrocarbon receptor (Homo sapiens) (UniProt P35869); test: ATG_Ahr_CIS: Attagene CIS-FACTORIAL HepG2 Assay for human Aryl Hydrocarbon Receptor (Ahr) (AID 2282930); settings: HepG2 AhR cis-factorial reporter transcription; actives raise or lower the signal
Chain of Aryl hydrocarbon receptor (Homo sapiens) (P35869 whole entry, looked up): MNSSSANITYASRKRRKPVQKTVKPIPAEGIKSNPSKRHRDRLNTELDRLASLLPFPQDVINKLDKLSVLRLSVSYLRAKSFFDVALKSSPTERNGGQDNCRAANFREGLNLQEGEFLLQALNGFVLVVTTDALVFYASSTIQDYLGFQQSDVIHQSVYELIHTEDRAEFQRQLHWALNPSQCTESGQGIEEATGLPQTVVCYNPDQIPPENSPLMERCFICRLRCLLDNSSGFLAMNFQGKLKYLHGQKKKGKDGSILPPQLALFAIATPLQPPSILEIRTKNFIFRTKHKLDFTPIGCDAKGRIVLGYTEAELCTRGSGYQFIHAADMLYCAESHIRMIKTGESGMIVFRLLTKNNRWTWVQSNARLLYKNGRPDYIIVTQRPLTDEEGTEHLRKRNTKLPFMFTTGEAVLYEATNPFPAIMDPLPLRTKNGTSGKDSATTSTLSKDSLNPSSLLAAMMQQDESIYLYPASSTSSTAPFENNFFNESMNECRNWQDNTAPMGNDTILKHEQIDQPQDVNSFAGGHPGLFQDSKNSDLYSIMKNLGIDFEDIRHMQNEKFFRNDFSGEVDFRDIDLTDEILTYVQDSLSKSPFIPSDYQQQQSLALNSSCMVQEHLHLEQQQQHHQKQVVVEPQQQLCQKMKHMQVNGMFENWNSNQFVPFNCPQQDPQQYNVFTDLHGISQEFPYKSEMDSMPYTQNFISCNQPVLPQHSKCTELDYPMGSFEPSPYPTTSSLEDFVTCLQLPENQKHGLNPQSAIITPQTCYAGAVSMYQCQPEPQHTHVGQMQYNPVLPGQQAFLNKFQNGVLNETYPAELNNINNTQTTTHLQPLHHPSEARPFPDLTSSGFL
How it was run: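 HepG2 cells transiently transfected with cis-element-driven multiplexed reporter transcription units; endogenous transcription factor activity measured as reporter mRNA 24 h after dosing. RT-PCR, 6-FAM labelling, HpaI digestion, capillary electrophoresis; bidirectional fitting versus DMSO baseline.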

Measured: AC50

C=C(Cl)CCl
not listed: [20]
inactive: all other assays above

CC(=O)C=Cc1ccccc1
inactive: [20] | [3] | [6] | [7] | [8] | [10] | [14] | [19]
active: [1] 100 µM | [2] 128 µM | [4] 179 µM | [5] 152 µM | [11] 100 µM | [13] 128 µM | [15] 163 µM | [16] 56.5 µM | [17] 100 µM

CN(C)C(=O)C(c1ccccc1)c1ccccc1
not listed: [9]
inactive: all other assays above

CC(C)(C)C(=O)CCl
active: [3] 62.4 µM | [5] 157 µM | [16] 21.6 µM
not listed: [20]
inactive: all other assays above

C=CCN(CC=C)C(=O)C(Cl)Cl
active: [16] 50.9 µM
not listed: [4] | [12]
inactive: all other assays above

Nc1ccccc1C(=O)OCCc1ccccc1
active: [20] 10 µM | [3] 31.9 µM | [6] 20.8 µM | [9] 33.4 µM | [11] 22.3 µM | [16] 13.1 µM
inactive: all other assays above

[N-]=[N+]=CC(=O)OC[C@H](N)C(=O)O
not listed: [3] | [5] | [20]
inactive: all other assays above

CCOP(=O)(OCC)OCC
not listed: [2] | [4] | [15]
inactive: all other assays above

O=C(CCl)c1ccccc1
active: [16] 8.04 µM | [18] 58.6 µM
not listed: [2] | [12]
inactive: all other assays above

CC(O)CN(CC(C)O)CC(C)O (stereo not drawn)
not listed: [11] | [15] | [19] | [20]
inactive: all other assays above

[CH3][Sn]([Cl])([Cl])[Cl]
active: [16] 57.6 µM
not listed: [2] | [12] | [15] | [19]
inactive: all other assays above

S=c1[nH]c2ccccc2[nH]1
not listed: [2] | [4] | [9] | [11] | [12] | [15]
inactive: all other assays above

CC(C)(c1cc(Cl)c(O)c(Cl)c1)c1cc(Cl)c(O)c(Cl)c1
active: [5] 56.5 µM | [8] 33.4 µM | [11] 27.2 µM | [13] 47.8 µM | [15] 9 µM | [18] 52.1 µM
not listed: [2] | [4]
inactive: all other assays above

O=P1(NCCCl)OCCCN1CCCl (stereo not drawn)
not listed: [2] | [4] | [11] | [18]
inactive: all other assays above

O=C(O)CCl
not listed: [4] | [15] | [18] | [20]
inactive: all other assays above

C[C@]12CC[C@H]3[C@@H](CC[C@@]45O[C@@H]4C(O)=C(C#N)C[C@]35C)[C@@H]1CC[C@@H]2O
active: [3] 64.5 µM | [8] 75 µM | [11] 33.9 µM | [15] 18.6 µM | [16] 58.9 µM | [17] 63.3 µM
not listed: [2] | [4]
inactive: all other assays above
